Consider 22 compounds from PubChem BioAssay (Tox21).

The structures appear in SMILES notation. Where “and” joins values, the source holds several entries; their conditions need not be identical. Equal entries are not always repeated. Records with an inconclusive call do not appear. More than one record can exist for a structure, and the calls need not agree. Calls of active or inactive are those of the source. Unless noted, calls come from the whole dose curve.

Experiment [1] can be described thus: qHTS assay to identify small molecule agonists of the sonic hedgehog signaling (Shh) pathway (AID 1259368).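 Note: NIH/3T3-derived 3T3Gli1-Luc cells carrying a stable Gli1-driven firefly luciferase reporter; series mostly up to about 92 µM; nearly all actives have a fitted effect of over 15% in size.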 Summed up:
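Luminescence was read after 30 min at room temperature with luciferase reagent. Before that, 3T3Gli1-Luc cells (NIH/3T3 clone, stable Gli1-Luc reporter; 2,000/well) were exposed to compounds for 24 hr at 37C, 5% CO2, compounds being added 4 hr post-plating.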

Experiment [2] in a line: qHTS assay to identify small molecule antagonists of the sonic hedgehog signaling (Shh) pathway (AID 1259369). Note: nearly all actives have a fitted effect of over 45% in size. Note: potency is the fitted concentration of half-maximal effect. The gist of the method:
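Antagonist mode: compound added to 3T3 Gli1-Luc cells followed by conditioned-medium stimulation, 24 h at 37 C, 5% CO2. Inhibition taken as loss of Gli1-driven luciferase luminescence.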
For orientation: qHTS replaces the single test concentration by a dilution series.

In experiment [3] the target is Estrogen receptor beta (Homo sapiens) (UniProt Q92731). Briefly: qHTS assay to identify small molecule agonists of the estrogen receptor beta (ER-beta) signaling pathway (AID 1259377; active = well fitted activation curve with a large enough effect in the signal ratio in the repeat runs, not every such curve was filed as active; the % refers to the signal ratio). The gist of the method: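 Ratiometric beta-lactamase FRET read-out came after 2 h substrate loading at room temperature. It followed 16 h compound treatment at 37C of GripTite HEK293T cells carrying a UAS-bla reporter, plated in 2% charcoal-stripped FBS medium.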

Experiment [4] is described as follows: qHTS assay to identify small molecule agonists of the androgen receptor (AR) signaling pathway in the presence of an antagonist - cell viability counter screen (AID 1259379; active = well fitted curve in the direction sought with a large enough effect in the repeat runs; an effect the other way counts as inactive or inconclusive; note: nearly all actives have a fitted effect of over 25% in size; note: potency is the fitted concentration of half-maximal effect). The gist of the method: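 Cytotoxicity counter-screen run in the same wells as the nilutamide-challenged (3.0 µM final) AR agonist assay in MDA-kb2 cells. Compounds tested at 15 concentrations for 16 h, 37 °C without CO2; CellTiter-Fluor fluorescence read.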

The nature of experiment [5]: qHTS assay to identify small molecule agonists of the estrogen receptor beta (ER-beta) signaling pathway - cell viability counter screen (AID 1259380; active = well fitted curve in the direction sought with a large enough effect in the repeat runs; an effect the other way counts as inactive or inconclusive; note: nearly all actives have a fitted effect of over 30% in size; note: potency is the fitted concentration of half-maximal effect). Summed up:
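Cell viability counter screen: CellTiter-Glo luminescence (30 min, room temperature) measured in the same wells as the beta-lactamase readout, after 16 hr compound exposure at 37C of ER-beta-bla HEK293T cells in 2% charcoal-stripped FBS medium.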

Experiment [6] has as its target Androgen receptor (Homo sapiens) (UniProt P10275). Briefly: qHTS assay to identify small molecule agonists of the androgen receptor (AR) signaling pathway in the presence of an antagonist (AID 1259381). Note: nearly all actives have a fitted effect of over 15% in size. The gist of the method: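 Agonist-mode confirmation run against 3.0 uM final nilutamide: compounds titrated at 15 concentrations onto MDA-kb2 MMTV-luciferase reporter cells. Luminescence measured with ONE-Glo following 16 hr incubation, 37C, 0% CO2.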

Experiment [7] is described as follows: qHTS assay to identify small molecule agonists or antagonists of the thyroid stimulating hormone receptor (TSHR) signaling pathway - wild type cell line counter screen (AID 1259384). The gist of the method:
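Counter screen in untransfected Hek293: compounds (15-point titration, triplicate) plus phosphodiesterase inhibitor Ro20-1724 added after 18 h plating; 30 min RT. Intracellular cAMP via competitive d2/cryptate immunoassay, 1 h incubation.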

Experiment [8] deals with Estrogen receptor beta (Homo sapiens) (UniProt Q92731). Briefly: qHTS assay to identify small molecule antagonists of the estrogen receptor beta (ER-beta) signaling pathway (AID 1259378; active = well fitted inhibition curve with a large enough effect in the signal ratio in the repeat runs, not every such curve was filed as active; the % refers to the signal ratio). Summed up: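 Antagonist mode: compounds added to beta-lactamase reporter HEK293T ER-beta-UAS cells stimulated with E2 (1nM final), 16 hr at 37C. LiveBLAzer B/G FRET substrate, 2 hours room temperature, fluorescence read-out.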

A short description of experiment [9]: qHTS assay to identify small molecule antagonists of the estrogen receptor beta (ER-beta) signaling pathway - cell viability counter screen (AID 1259382; active = well fitted curve in the direction sought with a large enough effect in the repeat runs; an effect the other way counts as inactive or inconclusive; note: series mostly up to about 92 µM; nearly all actives have a fitted effect of over 55% in size). The gist of the method: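 Cytotoxicity was measured in the same wells by CellTiter-Glo luminescence after 30 min at room temperature. Cells were ER-beta-bla HEK293T in charcoal-stripped serum, given compound together with 1 nM E2 and incubated 16 h at 37C.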

Experiment [10] concerns the target Estrogen receptor (Homo sapiens) (UniProt P03372). Briefly: qHTS assay to identify small molecule agonists of the estrogen receptor alpha (ER-alpha) signaling pathway in the presence of an antagonist (AID 1259383). For activation: top concentration of the series differs between compounds. Note: nearly all actives have a fitted effect of over 15% in size. Note: potency is the fitted concentration of half-maximal effect. Summed up: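 Agonist-mode confirmation run in the presence of 10.0nM (final) ICI-182,780 antagonist. The reporter was ERE-driven luciferase in VM7Luc4E2 cells, grown in charcoal-stripped serum. Cells were exposed to 15-concentration compound series for 22hr, then ONE-Glo luminescence was read.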

Chain of Androgen receptor (Homo sapiens) (P10275 whole entry, looked up): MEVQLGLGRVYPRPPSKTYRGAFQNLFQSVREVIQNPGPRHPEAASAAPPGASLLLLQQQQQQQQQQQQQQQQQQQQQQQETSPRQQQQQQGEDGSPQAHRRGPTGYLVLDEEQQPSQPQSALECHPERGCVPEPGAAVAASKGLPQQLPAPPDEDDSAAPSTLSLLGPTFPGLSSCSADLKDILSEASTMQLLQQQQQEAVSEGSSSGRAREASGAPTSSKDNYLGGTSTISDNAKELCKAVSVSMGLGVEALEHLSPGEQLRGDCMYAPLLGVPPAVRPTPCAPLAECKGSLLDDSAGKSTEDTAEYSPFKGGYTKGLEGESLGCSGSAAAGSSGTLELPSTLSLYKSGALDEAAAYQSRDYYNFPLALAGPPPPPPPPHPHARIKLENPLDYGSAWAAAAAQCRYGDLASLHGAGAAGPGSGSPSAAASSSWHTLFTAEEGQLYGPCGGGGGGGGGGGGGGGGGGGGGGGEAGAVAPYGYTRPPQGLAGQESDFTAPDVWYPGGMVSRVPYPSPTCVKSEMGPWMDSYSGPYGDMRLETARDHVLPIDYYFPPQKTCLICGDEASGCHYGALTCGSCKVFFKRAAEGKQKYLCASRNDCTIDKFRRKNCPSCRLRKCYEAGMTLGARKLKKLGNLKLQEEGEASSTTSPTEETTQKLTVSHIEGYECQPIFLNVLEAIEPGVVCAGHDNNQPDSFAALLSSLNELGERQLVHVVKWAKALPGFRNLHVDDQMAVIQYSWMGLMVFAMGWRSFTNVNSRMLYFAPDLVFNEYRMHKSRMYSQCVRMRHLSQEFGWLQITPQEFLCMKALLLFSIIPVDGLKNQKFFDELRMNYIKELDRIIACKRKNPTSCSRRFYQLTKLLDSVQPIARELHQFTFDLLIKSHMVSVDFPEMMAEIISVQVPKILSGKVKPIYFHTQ
Chain of Estrogen receptor beta (Homo sapiens) (Q92731 whole entry, looked up): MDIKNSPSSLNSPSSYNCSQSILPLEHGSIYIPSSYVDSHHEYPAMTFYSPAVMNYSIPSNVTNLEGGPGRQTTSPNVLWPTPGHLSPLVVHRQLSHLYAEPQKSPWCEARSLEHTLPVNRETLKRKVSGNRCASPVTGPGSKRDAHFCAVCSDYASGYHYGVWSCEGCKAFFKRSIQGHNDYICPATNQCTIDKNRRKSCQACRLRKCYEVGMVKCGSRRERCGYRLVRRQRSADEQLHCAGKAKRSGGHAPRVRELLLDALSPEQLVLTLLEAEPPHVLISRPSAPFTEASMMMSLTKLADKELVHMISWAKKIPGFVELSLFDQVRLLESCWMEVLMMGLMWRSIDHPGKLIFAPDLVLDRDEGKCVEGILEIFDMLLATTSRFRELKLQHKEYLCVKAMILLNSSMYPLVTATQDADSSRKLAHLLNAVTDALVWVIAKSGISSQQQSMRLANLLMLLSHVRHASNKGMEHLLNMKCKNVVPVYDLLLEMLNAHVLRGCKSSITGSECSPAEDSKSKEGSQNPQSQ
Chain of Estrogen receptor (Homo sapiens) (P03372 whole entry, looked up): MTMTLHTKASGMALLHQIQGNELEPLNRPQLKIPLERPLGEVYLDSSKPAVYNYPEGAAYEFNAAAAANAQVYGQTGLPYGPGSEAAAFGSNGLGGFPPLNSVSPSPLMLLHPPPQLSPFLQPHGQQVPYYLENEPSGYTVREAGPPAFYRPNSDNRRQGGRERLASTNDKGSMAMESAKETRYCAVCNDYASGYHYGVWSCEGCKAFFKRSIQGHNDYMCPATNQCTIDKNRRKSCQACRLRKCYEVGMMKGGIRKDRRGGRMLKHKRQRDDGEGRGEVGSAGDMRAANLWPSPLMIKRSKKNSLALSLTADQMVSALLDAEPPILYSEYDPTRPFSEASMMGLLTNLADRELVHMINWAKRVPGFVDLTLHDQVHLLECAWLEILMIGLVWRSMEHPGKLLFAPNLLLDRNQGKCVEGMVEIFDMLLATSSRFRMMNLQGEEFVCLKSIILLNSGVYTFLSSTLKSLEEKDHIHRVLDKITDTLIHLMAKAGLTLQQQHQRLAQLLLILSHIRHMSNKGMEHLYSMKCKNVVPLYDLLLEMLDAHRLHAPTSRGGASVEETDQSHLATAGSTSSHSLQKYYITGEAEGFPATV

`C[C@]12CC[C@@H]3c4ccc(O)cc4C[C@@H](CCCCCCCCCS(=O)CCCC(F)(F)C(F)(F)F)[C@H]3[C@@H]1CC[C@@H]2O` (stereo partly drawn): the call in experiment [1], in experiment [3] and in experiment [6] was inactive. In addition, the Potency result in experiment [2], in experiment [4] and in experiment [7] was “inactive” in each case. Also, the Potency in experiment [5] is 9.68 µM (active) and 14.3 µM (active) and 8.41 µM (active).
In the case of `C[C@]12C[C@H](O)[C@H]3[C@@H](CCC4=CC(=O)CC[C@@]43C)[C@@H]1CC[C@@H]2C(=O)CO`, the result in experiment [1] and in experiment [3] was inactive. In [2], the Potency is 2.44 µM (active) and 344 nM (active) and 750 nM (active). The Potency result in experiment [8], in [4], in experiment [5], in experiment [9], in [10] and in experiment [7] was “inactive” throughout.
`NC(=O)c1ccc([N+](=O)[O-])cc1Cl`: the outcome in experiment [1] and in experiment [3] was inactive. In addition, the Potency entry in experiment [2], in experiment [8], in [4], in experiment [5], in experiment [9] and in experiment [7] was “inactive” in each case.
On to `CC1=NN(c2ccccc2)C(=O)C1`, for which the result in experiment [1] and in [3] was inactive. Moreover, the Potency result in experiment [2], in experiment [8], in experiment [4], in experiment [5], in experiment [9] and in [10] was “inactive” in each case. In addition, in experiment [7], the Potency result was “inactive”.
For the compound `O=C1CCCCCN1`, the result in experiment [1] and in [3] was inactive. Moreover, the Potency in experiment [2] was 1.54 µM (active) and inactive. Further, the Potency result in experiment [8], in experiment [4], in experiment [5], in experiment [9] and in experiment [7] was “inactive” in each case.
On to `NC(=O)N/N=C/c1ccc([N+](=O)[O-])o1`, for which the outcome in [1] and in experiment [3] was inactive. Moreover, the Potency result in [2] was “inactive and 10.9 µM (active) and 29.8 µM (active)”. Moreover, the Potency entry in experiment [8], in experiment [4], in experiment [5], in [9], in experiment [10] and in experiment [7] was “inactive” throughout.
`CCCCC/C(C=O)=C\c1ccccc1`: the compound was classed as inactive in [1] and in [3]. For the same compound, the Potency entry in [2], in experiment [8], in experiment [4], in [5], in experiment [9] and in [7] was “inactive” in each case.
Turning to `CC1(C)O[C@@H]2[C@@H](CO[C@@]3(COS(N)(=O)=O)OC(C)(C)O[C@@H]23)O1`, the compound was called inactive in experiment [1] and in experiment [3]. The Potency entry in [2], in experiment [8], in [4], in [5], in [9] and in experiment [10] was “inactive” each time. Further, in experiment [7], the Potency result is “inactive”.
On to `Cc1c(N(C)C)c(=O)n(-c2ccccc2)n1C`, for which the result in experiment [1] and in experiment [3] was inactive. Also, the Potency result in experiment [2], in experiment [8], in experiment [4], in experiment [5], in experiment [9] and in experiment [10] was “inactive” throughout. Also, in [7], the Potency result is “inactive”.
As for `Cc1ccc(O)c(-n2nc3ccccc3n2)c1`, the compound was classed as inactive in experiment [1] and in experiment [3]. For the same compound, the Potency in [2] is 60.6 µM (active) and inactive; in experiment [10] it was “inactive and 1.54 µM (active)”. Besides, the Potency entry in experiment [8], in [4], in [5], in experiment [9] and in [7] was “inactive” each time.
Consider `CCOCCO`, for which the call in [1] and in experiment [3] was inactive. Moreover, the Potency result in experiment [2], in experiment [8], in [4], in [5], in experiment [9] and in [7] was “inactive” in each case.
As for `CCCCOCCOCCSC#N`, the compound was called inactive in [1] and in experiment [3]. Further, the Potency result in [2], in [8], in [4], in experiment [5], in experiment [9] and in [7] was “inactive” in each case.
For the compound `COC(=O)c1ccc(O)cc1`, the compound was classed as inactive in experiment [1] and in experiment [3]. Further, the Potency entry in [2], in experiment [8], in experiment [4], in experiment [5], in [9] and in [10] was “inactive” in each case. Also, the Potency entry in experiment [7] was “inactive”.
For the compound `CO[C@H]1C=CO[C@@]2(C)Oc3c(C)c(O)c4c(O)c(c(/C=N/N5CCN(C)CC5)c(O)c4c3C2=O)NC(=O)/C(C)=C\C=C[C@H](C)[C@H](O)[C@@H](C)[C@@H](O)[C@@H](C)[C@H](OC(C)=O)[C@@H]1C`, the compound was called inactive in experiment [1] and in [3]. The Potency in [2] is 27.4 µM (active) and inactive; in experiment [4], 24.5 µM (active) and 27.6 µM (active) and 15 µM (active). Besides, the Potency entry in experiment [8], in experiment [5], in experiment [9] and in experiment [7] was “inactive” each time.
On to `CN(C)C=O`, for which the call in experiment [1] and in experiment [3] was inactive. The Potency entry in experiment [2], in experiment [8], in [4], in experiment [5], in experiment [9] and in experiment [10] was “inactive” each time. The Potency result in experiment [7] was “inactive”.
As for `COc1ccccc1NC(=O)CC(C)=O`, the compound was called inactive in [1] and in experiment [3]. The Potency entry in experiment [2], in experiment [8], in experiment [4], in experiment [5], in experiment [9] and in experiment [10] was “inactive” each time. For the same compound, in experiment [7], the Potency entry is “inactive”.
For `C=CCOC(=O)CC(C)C`, the outcome in experiment [1] and in experiment [3] was inactive. The Potency result in experiment [2], in experiment [8], in experiment [4], in experiment [5], in experiment [9] and in [10] was “inactive” in each case. Also, the Potency result in experiment [7] is “inactive”.
For the compound `CC(C)(C)CC(C)(C)c1ccc(O)c(-n2nc3ccccc3n2)c1`, the call in [1] and in [3] was inactive. Also, the Potency result in [2], in experiment [8], in [4], in [9], in experiment [10] and in experiment [7] was “inactive” each time. In [5], the Potency was 27.7 µM (active).
For the compound `O=c1cc[nH]c(=O)[nH]1`, the result in experiment [1] and in experiment [3] was inactive. For the same compound, the Potency entry in [2], in experiment [8], in [4], in experiment [5], in experiment [9] and in experiment [7] was “inactive” in each case.
With `NC(=O)NO`, the result in experiment [1] and in experiment [3] was inactive. Further, the Potency result in experiment [2], in [8], in [4], in experiment [5], in [9] and in experiment [7] was “inactive” each time.
Turning to `CC(=O)CCC(C)C`, the outcome in experiment [1] was inactive. Besides, the Potency result in [2], in [4], in experiment [5], in experiment [9], in [10] and in experiment [7] was “inactive” throughout.
For the compound `CCN(CC)CCOC(=O)c1ccc(N)cc1`, in experiment [1], the call was inactive. For the same compound, the Potency entry in experiment [2], in [4], in experiment [5], in experiment [9] and in [7] was “inactive” in each case.
